Screening data as filed in PubChem.
FLuc modulator = inhibits or activates purified firefly luciferase, miR-21 counter-screen | purified FLuc, Km substrates, luminescence inhibition | AID 588342 | P08659 | Potency, µM (series often up to 57.5 µM), hits mostly inhibitors | actives 6.9% (n = 360,000); also: nearly all actives have a fitted effect of over 55% in size
Target sequence (P08659 whole entry, looked up): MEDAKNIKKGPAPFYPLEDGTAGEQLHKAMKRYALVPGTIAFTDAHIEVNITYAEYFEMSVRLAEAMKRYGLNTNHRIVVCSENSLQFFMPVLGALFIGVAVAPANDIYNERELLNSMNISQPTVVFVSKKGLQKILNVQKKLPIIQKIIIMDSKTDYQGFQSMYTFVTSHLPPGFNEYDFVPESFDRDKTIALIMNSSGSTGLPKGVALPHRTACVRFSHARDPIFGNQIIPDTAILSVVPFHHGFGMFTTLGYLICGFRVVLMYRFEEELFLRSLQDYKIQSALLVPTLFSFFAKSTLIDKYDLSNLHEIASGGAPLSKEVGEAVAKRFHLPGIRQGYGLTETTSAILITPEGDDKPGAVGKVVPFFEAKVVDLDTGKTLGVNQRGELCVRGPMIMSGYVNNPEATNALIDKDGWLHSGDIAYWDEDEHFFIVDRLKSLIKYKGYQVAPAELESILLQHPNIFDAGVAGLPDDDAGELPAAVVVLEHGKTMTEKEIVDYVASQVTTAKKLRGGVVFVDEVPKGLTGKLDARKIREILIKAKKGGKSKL
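Biochemical qHTS of compounds, final roughly 60 µM downward over six points, against 10 nM purified firefly luciferase using Km concentrations of substrates (10 uM D-luciferin, 10 uM ATP) in Tris acetate pH 7.5 buffer; luminescence output.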
Rab9 promoter act = Rab9 promoter activation; AID 485297; Potency, µM (top dose mostly 9.22 µM), most hits filed as activators; actives 2.8% (n = 320,000); Huh7 Rab9 promoter-luciferase reporter, luminescence, 24 h; also: nearly all actives have a fitted effect of over 60% in size
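Stable Rab9-luc Huh7, 1500 cells/well, 2 h settle; cmpd in DMSO, 24 h, 37 °C/5% CO2; luciferase reagent 10 min RT; luminescence.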
SMN2 splice enh = increases expression of the SMN2 splice variant; HEK293 SMN2-luciferase splicing reporter, luminescence, 30-36 h; Potency, µM (doses to about 46.1 µM), actives largely listed as activators; actives 2.8% (n = 210,000); AID 1458; also: nearly all actives have a fitted effect of over 55% in size
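HEK293 cells carry an SMN2 […]–luciferase reporter in which exon 7 inclusion puts luciferase in frame. Cells were plated 10-12 h before compound addition, then incubated 30-36 h at 37C. ONE-Glo luminescence was read; sodium butyrate at 4.5 mM final served as control.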
ELG1 genotox = inducers of genotoxicity in HEK293T ELG1-luciferase cells; actives 1.3% (n = 330,000); Potency, µM (series often up to 46 µM), most hits filed as activators; HEK293T ELG1-luciferase reporter, luminescence, 16 h; AID 504466; also: nearly all actives have a fitted effect of over 60% in size
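HEK293T cells expressing luciferase-tagged ELG1 were treated with compound or DMSO for 16 hr at 37°C. Luciferase activity was then read after 30 min with ONE-Glo at room temperature; rising signal flags genetic stress.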
NPC1 prom act = activates the NPC1 promoter; Huh7 NPC1 promoter luciferase reporter, 24 h; actives 2.4% (n = 320,000); Potency, µM (top dose mostly 9.22 µM), hits mostly activators; also: nearly all actives have a fitted effect of over 60% in size
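Huh7 reporter cells (NPC1 promoter driving luciferase) are dosed with compound for 24 h at 37 °C, 5% CO2; luciferase detection reagent is then added and luminescence measured after 10 min at ambient temperature.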
ELG1 repair inh = blocks ELG1-dependent DNA repair in HEK293T cells; HEK293T ELG1-luciferase reporter, luminescence, 16 h; DNA damage induced by 5-fluorouridine; Potency, µM (series often up to 46.1 µM), actives largely listed as inhibitors; actives 2.3% (n = 330,000); AID 504467; also: nearly all actives have a fitted effect of over 55% in size
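Reporter activity after DNA damage by 5-fluorouridine is monitored. Compound-treated cells incubate 16 hr at 37 °C, then ONE-Glo is added for 30 min before luminescence reading.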
A number is an active result; . = inactive; ? = inconclusive; / = not tested or not shown; [ ] = another dose, or the depositor's remark. A selection: hits, their analogues and other compounds. The true share with any hit is near 9.3%. Calls follow the shape of the dose curve; as a rule, active = well fitted curve in the direction sought with a large enough effect; inconclusive = small, poorly fitted or top-dose-only effect, or another doubt; inactive = no such curve, though single readings can be large; an effect the other way counts as inactive or inconclusive.

SMILES	FLuc modulator	Rab9 promoter act	SMN2 splice enh	ELG1 genotox	NPC1 prom act	ELG1 repair inh
O=C(CCCSc1nc2ccccc2[nH]1)N1CCN(c2ccccc2)CC1	.	.	.	.	.	23µM
O=C(CN1CCOCC1)NCCNC(=O)CN1CCOCC1	.	.	13µM	.	.	.
N=c1c(C(=O)NCc2ccc(F)cc2)cc2c(=O)n3ccccc3nc2n1Cc1cccnc1	.	.	.	.	.	?
O=C(CCCN1C(=O)c2ccccc2C1=O)Nc1ccc(S(=O)(=O)N2CCOCC2)cc1	.	.	.	.	.	.
Cc1nc(C)c(-c2csc(Nc3ccc(O)cc3C)n2)s1	.	.	/	.	.	.
CCCn1c(N)c(C(=O)CSc2nnc(Cc3cccs3)n2C2CC2)c(=O)n(C)c1=O	.	.	/	.	.	11µM
Cc1ccc(NC(=O)c2ccc3c(c2)OCCO3)nc1	1.35µM	0.355µM	/	?	0.631µM	?
O=C(Nc1ccc(N2CCOCC2)c(Cl)c1)c1ccc(Cl)cc1	17µM	.	.	.	.	?
CC1=NN(C(N)=S)C(=O)C1N=Nc1ccc([N+](=O)[O-])cc1 (centres undefined)	3.4µM	?	/	?	?	?
Cc1cc(/C=N/O)c(C)n1-c1ccc(Br)cc1	.	.	.	.	.	.
Nc1ccc(C(=O)N/N=C/c2ccccc2)cc1	11µM	3.2µM	?	?	?	?
O=C(/C=C/c1ccco1)Nc1ccccc1C(=O)Nc1cccc(C(=O)O)c1	3µM	.	/	.	.	?
Cn1cccc1C(=O)NC(=O)COC(=O)CC12CC3CC(CC(C3)C1)C2	17µM	.	.	.	.	.
COc1cccc(CNC(=O)c2cc3cccc4c3n2CC(C)S4)c1OC (centres undefined)	.	/	/	/	/	/
CCn1c(=O)c(C(=O)NCCc2ccc(Cl)cc2)c(O)c2ccccc21	.	.	/	.	.	.
CCCN(CCC)S(=O)(=O)c1ccc(C(=O)Nc2nnc(-c3cc(OC)cc(OC)c3)o2)cc1	.	.	.	.	.	1.5µM
CCOc1ncccc1C(=O)N(CCC(C)C)c1c(N)n(Cc2ccccc2)c(=O)[nH]c1=O	/	/	/	.	/	.
Cc1ccc(C(O)(c2ccccc2)c2ccccc2C(C)N(C)C)c(C)c1 (centres undefined)	.	.	.	.	.	.
O=C(/C=C/c1ccc(Cl)cc1)N1CCN(c2ccc([N+](=O)[O-])c(N3CCOCC3)c2)CC1	?	.	.	.	.	18.4µM
O=C(CCn1nc(-c2ccccc2)ccc1=O)NCCCN1CCCCCC1	.	.	.	.	.	.
CCN(CC)c1ccc(/C=N/Nc2cccc(C)c2)c(O)c1	?	.	?	.	.	?
COc1ccc(/C=C/C(=O)Nc2cccc(C(C)=O)c2)cc1	0.95µM	?	11µM	.	?	?
NC(=O)c1c[nH]c2ccccc12	.	.	.	.	.	.
Cc1ccc(OCc2nnc(SCC(=O)Nc3cccc4ccccc34)n2-c2ccccc2)cc1	.	.	.	.	.	?
Nc1cc(-c2ccc(Cl)cc2)nn1-c1ccccc1	6.01µM	3.16µM	14.1µM	?	3.16µM	?
SMILES	FLuc modulator	Rab9 promoter act	SMN2 splice enh	ELG1 genotox	NPC1 prom act	ELG1 repair inh
COc1ccc2cc(-c3nc4ccccc4n3C)c(=O)oc2c1	5.4µM	1.3µM	13µM	?	2µM	?
CCCn1c(SCC(=O)Nc2nnc(CC)s2)nc2c1c(=O)n(C)c(=O)n2C	.	.	.	.	.	.
CCc1ccc(NC(=O)c2cc(-c3ccco3)on2)cc1	2.4µM	.	.	.	.	?
O=[N+]([O-])c1ccc(O)c(C=Nc2ccc3nc(-c4ccccc4)[nH]c3c2)c1	5.4µM	3.2µM	.[1.84 µM]	?	?	?
O=C(NCCc1ccccc1Cl)C1CCC(=O)N(Cc2cccc(C(F)(F)F)c2)C1 (centres undefined)	.	.	/	.	.	.
Cc1ccc(-c2cc(C(=O)NCc3ccc4c(c3)OCO4)[nH]n2)c(O)c1C	19µM	.	.	.	.	.
O=C(NCCN1CCOCC1)c1noc2c1CCc1ccccc1-2	?	2µM	10µM	16µM	?	?
FC(F)(F)c1ccccc1-n1ccnc1	.	.	.	.	.	.
COC(=O)c1cc(S(=O)(=O)N2CCN(c3cccc(C)c3)C(C)C2)cn1C (centres undefined)	.	/	/	/	/	/
Cc1ccc(S(=O)(=O)c2cc3ccccc3oc2=O)cc1	.	.	.	.	.	.
O=C(O)c1cccc(-c2ccc3c(c2)OCO3)c1	?	.	/	.	.	.
COc1ccc(Cl)cc1NC(=S)NNC(=O)c1cccs1	26.9µM	.	/	.	.	.
CCOCCCNC(=O)c1ccccc1OC1CCN(S(C)(=O)=O)CC1	.	.	/	.	.	.
CCOC(=O)CC(NC(=O)Cc1ccc(F)cc1)c1ccccc1Cl (centres undefined)	.	.	.[1.84 µM]	.	.	.
CCc1ccc(Nc2cnn(-c3nc4ccccc4s3)c(=O)c2Cl)cc1	12µM	?	?	.	.	?
Cc1cc(N2CCCC2=O)c(N)cc1N	.	.	.	.	.	.
COc1ccc(/C=C/C(=O)Oc2ccc(/C=N\NC(=O)c3ccc(F)cc3)cc2)cc1	.	.	.	.	.	?
COC(=O)c1nc2ccc(N3CCOCC3)cc2c(C)c1C(=O)OC	2.4µM	2.8µM	10µM	.	?	?
CCc1cccc(C)c1NC(=O)C1C2CCC(O2)C1C(=O)O (centres undefined)	.	.	.	.	.	.
O=C(Nc1cccc(F)c1)Nc1ccc2c(c1)CCC2	3.4µM	2.5µM	/	?	2.5µM	?
COc1ccc(-c2n[nH]c(=S)n2Cc2ccccc2)cc1	.	.	/	.	.	.
O=C(COC(=O)C1CCCCC1)NCCc1ccccc1	17µM	.	.	.	.	.
COc1cc(NC(=O)c2csc(-c3ccncc3)n2)cc(C(=O)Nc2cccc(C(F)(F)F)c2)c1	?	.	/	.	.	5.2µM
O=[N+]([O-])c1ccc(S(=O)(=O)N/N=C/c2ccc3c(c2)OCO3)cc1	.	.	/	.	.	.
